Measurements reported in PubChem BioAssay AID588382 (National Center for Advancing Translational Sciences (NCATS), 2011).
The campaign covered roughly 1,300 compounds. About 150 (12%) were called active. A call without a number means that no potency is given here. About 30% were inconclusive and are not listed. The sample holds actives, similar compounds and a random draw of the others, so the mix is not that of the screen. Calls follow the shape of the dose curve; as a rule, active = well fitted cell-killing curve with a large enough effect; inconclusive = small, poorly fitted or top-dose-only effect, or effect the other way; inactive = flat fitted curve, though single readings scatter.

Experiment: qHTS of small molecules that selectively kill Giardia lamblia: Hit Validation in HepG2 cytotox;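 also: compound exposure lasted overnight at 37 deg C; nearly all actives have a fitted effect of over 55% in size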
Conditions: cell viability; Potency: HepG2 cytotoxicity; series mostly up to 38.3 µM
In short: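 HepG2 cells seeded and incubated overnight at 37 deg C, then 23 nL compound added by pintool and incubated overnight at 37 deg C. Viability read as ATP luminescence with ATPLite after 15 min at room temperature.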
Potency is read from the fitted curve at half-maximal effect.

| Structure (SMILES) | Potency |
| --- | --- |
| O=C(NNC(=O)c1ccc([N+](=O)[O-])o1)c1ccccc1 | inactive |
| COc1ccc(-c2cc(=O)c3ccccc3o2)cc1 | inactive |
| O=C(CCCn1cnc([N+](=O)[O-])n1)Nc1cccc(Cl)c1Cl | inactive |
| Cc1ccccc1C(=O)N1CCN(c2ccc(NC(=O)c3ccc([N+](=O)[O-])o3)cc2)CC1 | 3.29 µM (active) |
| Cc1nc2c(o1)C(=O)c1ccccc1C2=Nc1ccccc1 | 4.65 µM (active) |
| COC(=O)c1ccc(Nc2ccc3nonc3c2[N+](=O)[O-])cc1 | inactive |
| CCN(CC)CCCC(C)Nc1cc(/C=C/c2ccccc2Cl)nc2cc(Cl)ccc12 (centres undefined) | 2.07 µM (active) |
| COc1ccc(C(=O)NC2CCN(S(=O)(=O)c3ccc(F)cc3)CC2)cc1 | inactive |
| O=C(Nc1ccc(N2CCN(Cc3ccccc3F)CC2)cc1)c1ccc([N+](=O)[O-])o1 | 2.93 µM (active) |
| O=Nc1c2ccc[nH]c-2c2ccc([N+](=O)[O-])cc12 | inactive |
| O=[N+]([O-])c1ccc(Nc2ccccc2)c2nonc12 | inactive |
| Cc1ccc2nc(N/N=C\c3ccc([N+](=O)[O-])o3)nc(-c3ccccc3)c2c1 | inactive |
| OC(COc1cccc2ccccc12)CN1CCN(c2ccc(Cl)cc2)CC1 (centres undefined) | inactive |
| O=[N+]([O-])c1ccc(/C=N/Nc2nc(-c3ccccc3)c3cc(Br)ccc3n2)o1 | inactive |
| NC(=O)c1ccc(NC(=O)COc2ccc([N+](=O)[O-])cc2Cl)cc1 | inactive |
| Cc1oc2c(c1C(=O)N1CCOCC1)C(=O)c1ccccc1C2=O | 4.65 µM (active) |
| O=C(NCC1CCCO1)c1ccc([N+](=O)[O-])o1 (centres undefined) | inactive |
| [O-][n+]1c2ccccc2c2n1CCN=C2c1ccc(Cl)cc1 | inactive |
| O=c1c([N+](=O)[O-])cccn1Cc1ccccc1Cl | inactive |
| Cn1nc(-c2ccc(F)cc2)nc2c(=O)n(C)c(=O)nc1-2 | 2.61 µM (active) |
| O=C(NCc1ccco1)NC(=O)c1csc([N+](=O)[O-])c1 | inactive |
| Cc1ccc(S(=O)(=O)N2[C@@H](c3ccc(F)cc3)C(C(=O)O)=CC[C@H]2c2cccc(C)c2)cc1 | inactive |

| Structure (SMILES) | Potency |
| --- | --- |
| O=[N+]([O-])C(/C=C(\Cl)[N+](=O)[O-])=C(N1CCCCC1)N1CCCCC1 | inactive |
| O=[N+]([O-])c1ccccc1S(=O)(=O)Oc1ccccc1/C=N/n1cnnc1 | inactive |
| Cc1ncc([N+](=O)[O-])n1CCN1C(=O)c2ccccc2C1=O | inactive |
| NNC(=O)c1cccc(Cn2cc(Br)c([N+](=O)[O-])n2)c1 | inactive |
| N/C(=N\O)c1ccc([N+](=O)[O-])s1 | inactive |
| COc1ccccc1C1C([N+](=O)[O-])=CC([N+](=O)[O-])=CN1C (centres undefined) | inactive |
| CC(Oc1cccnc1[N+](=O)[O-])C(=O)Nc1cccc(Cl)c1 (centres undefined) | inactive |
| COC(=O)N/N=C/c1ccc([N+](=O)[O-])s1 | inactive |
| COc1cccc(NC(=O)COc2cccnc2[N+](=O)[O-])c1 | inactive |
| O=C(NC(=S)Nc1ccc(CN2CCOCC2)cc1)c1ccc([N+](=O)[O-])cc1Cl | inactive |
| O=C1S/C(=C\c2ccc(O)c([N+](=O)[O-])c2)C(=O)N1Cc1cccc([N+](=O)[O-])c1 | inactive |
| Cc1cc(C)n(S(=O)(=O)c2ccccc2[N+](=O)[O-])n1 | inactive |
| CC(=O)O[C@@H]1[C@@H](OC(C)=O)[C@H](n2ccc3cc([N+](=O)[O-])ccc32)OC[C@@H]1OC(C)=O | inactive |
| O=C1c2ccc3c4c(ccc(c24)C(=O)N1CCCCO)C(=O)N(CCCCO)C3=O | 4.14 µM (active) |
| CCOC(=O)C1=C(C)NC2=C(C(=O)c3ccccc32)C1c1ccc([N+](=O)[O-])o1 (centres undefined) | inactive |
| Cc1ccc(C(=O)Nc2ccc3c(c2)OCCO3)o1 | inactive |
| O=C1/C(=C/c2ccncc2)CCC/C1=C\c1ccncc1 | 4.14 µM (active) |
| Cc1ccc(S(=O)(=O)N2[C@@H](c3cccc(Cl)c3)C(C(=O)O)=CC[C@H]2c2cccc(C)c2)cc1 | inactive |
| Cc1cnc([N+](=O)[O-])n1CCOC(=O)NC(=O)c1ccc(F)cc1 | inactive |
| O=C(Cc1ccccc1)Nc1nnc(-c2cccs2)s1 | inactive |
| O=[N+]([O-])c1ccc(-c2ccn[nH]2)o1 | inactive |
| CCCCNC(=O)/C(=C\c1ccc([N+](=O)[O-])o1)NC(=O)c1ccccc1 | inactive |

| Structure (SMILES) | Potency |
| --- | --- |
| COc1cc(Nc2ccc(C)cc2)c([N+](=O)[O-])nc1[N+](=O)[O-] | inactive |
| CC12CN3CC(C)(CN(C1)C3c1ccc([N+](=O)[O-])o1)C2 (centres undefined) | inactive |
| O=c1[nH]c2cccnc2n1-c1ccc([N+](=O)[O-])cc1 | inactive |
| Cc1nn(-c2nc3ccccc3[nH]2)c(=O)c2ccccc12 | 2.07 µM (active) |
| CCCc1ccc(-c2cc(C(=O)N/N=C/c3ccc([N+](=O)[O-])o3)c3ccccc3n2)cc1 | 3.29 µM (active) |
| COc1cc(/C=C2\COC/C(=C\c3cc(OC)c(OC)c(OC)c3)C2=O)cc(OC)c1OC | 2.33 µM (active) |
| CC(=O)c1c(C)n([O-])c2cc(C)ccc2[n+]1=O | inactive |
| Cc1ccc(OCC(=O)c2cc(C)n(C)c2C)c([N+](=O)[O-])n1 | inactive |
| CCOC(=O)CN1C(=O)S/C(=C/c2cccc([N+](=O)[O-])c2O)C1=O | inactive |
| O=[N+]([O-])c1ccc2c3n([n+]([O-])c2c1)CCN=C3c1ccc(Cl)cc1 | inactive |
| O=C(CCCn1cnc([N+](=O)[O-])n1)Nc1ccc(F)c(Cl)c1 | inactive |
| CCOC(=O)Cc1csc(NC(=S)NC(=O)c2ccc(C)cc2)n1 | 2.93 µM (active) |
| O=[n+]1c2c(n([O-])c3cc(Cl)ccc31)CCCC2 | inactive |
| Cn1c([N+](=O)[O-])cnc1N1CCN(c2nncs2)C1=O | inactive |
| CCCC(=O)NC(=S)NNC(=O)c1ccc([N+](=O)[O-])cc1 | inactive |
| COc1ccc(CNC(=O)COc2cccnc2[N+](=O)[O-])cc1 | inactive |
| O=C1c2ccccc2C(=O)c2c1ccc1c(=O)n(C3CCCCC3)[nH]c21 | inactive |
| O=C(N/N=C/c1ccc([N+](=O)[O-])s1)C(O)c1ccccc1 (centres undefined) | 13.1 µM (active) |
| CC(C)CC(=O)NC(=S)NNC(=O)c1ccc([N+](=O)[O-])cc1 | inactive |
| O=C(CC12CC3CC(CC(C3)C1)C2)N/N=C/c1ccc([N+](=O)[O-])o1 | 16.5 µM (active) |
